The values that follow come from PubChem BioAssay (NCATS).

Records with an inconclusive call do not appear. Where a call stands in place of a potency, no number is given. The source made the active and inactive calls. Calls come from the whole dose curve.
Potency is the fitted concentration of half-maximal effect.

The test can be described thus: Cytotoxicity counterscreen for inhibitors of SARS-CoV-2 cell entry (AID 1645845). Note: nearly all actives have a fitted effect of over 50% in size. As to conditions: cell viability (SARS-CoV-2 entry assay cells); series mostly up to 57.1 µM. Put shortly:
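Counterscreen run in the same HEK293-ACE2 line as the pseudotyped-particle entry assay, without particles. Viability after 48 h at 37 C was read as ATP luminescence, scaled between cell-containing and cell-free wells.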
(In general: Counterscreens check selectivity or assay interference.)
With `COc1ccc(CCN2CCN(CCCc3ccccc3)CC2)cc1OC`, the Potency entry is “inactive”.
The value for `COc1cc(N2CCC(N3CCN(C)CC3)CC2)ccc1Nc1ncc(Cl)c(Nc2ccccc2S(=O)(=O)C(C)C)n1` was 31.6 µM (active); that for `CN[C@@H](C)C(=O)N[C@H]1CCCC[C@H]2CC[C@@H](C(=O)N[C@@H](c3ccccc3)c3cn(CCCCc4ccc(CCCCn5cc([C@@H](NC(=O)[C@@H]6CC[C@@H]7CCCC[C@H](NC(=O)[C@H](C)NC)C(=O)N76)c6ccccc6)nn5)cc4)nn3)N2C1=O` was “inactive”.
Regarding `COc1cccc(OC)c1-c1cc(C(=O)NC2(C(=O)O)C3CC4CC(C3)CC2C4)nn1-c1ccnc2cc(Cl)ccc12` (centres undefined), the Potency result was “inactive”.
Next, `Cc1c(C)c2c(c(C)c1OC(=O)c1cccnc1)CC[C@@](C)(CCC[C@H](C)CCC[C@H](C)CCCC(C)C)O2`: “inactive”; `COc1cc2c(cc1OC)CC(=O)N(CCCN(C)C[C@H]1Cc3cc(OC)c(OC)cc31)CC2`: “inactive”.
Next, `O=C(O)c1ccc2cc(-c3ccc(O)c(C45CC6CC(CC(C6)C4)C5)c3)ccc2c1`: 3.16 µM (active); `O=C(NCCS(=O)(=O)c1ccc(C(F)(F)F)cn1)c1ccc(Cl)cc1`: “inactive”.
The value for `CC(C)C[C@H](NC(=O)[C@@H](O)[C@H](N)Cc1ccccc1)C(=O)O` was “inactive”; that for `CC1(C)Cc2c(-c3ccccc3)c(-c3ccc(Cl)cc3)c(CC(=O)O)n2C1` was “inactive”; that for `CC(C)(C)NCC(O)c1ccc(O)c(CO)c1` (centres undefined) was “inactive”.
For `Cn1cc(-c2[nH]c3cc(NC(=O)[C@H](N)C4CCCCC4)cc4c3c2C=NNC4=O)cn1`, the Potency was 15.8 µM (active).
The value for `c1ccc2c(-c3cnn4cc(-c5ccc(N6CCNCC6)cc5)cnc34)ccnc2c1` was 7.08 µM (active).
Next, `CCCn1c(=O)c2[nH]c(C34CC5CC3C[C@@H](C5)C4)nc2n(CCC)c1=O`: “inactive”; `CC(C)Oc1cc(Nc2nc(N[C@@H](C)c3ccc(F)cn3)ncc2Cl)[nH]n1`: “inactive”.
The value for `O=C(NCCCNc1nc(Nc2cccc(NC(=O)N3CCCC3)c2)ncc1I)c1cccs1` was “inactive”; that for `O=C(O)CNC(=O)CNC(=O)CNC(=O)CSC(=O)c1ccccc1` was “inactive”; that for `CCCCCCCCCCCCCC(=O)N[C@H](CO)[C@H](O)c1ccc([N+](=O)[O-])cc1` was “inactive”.
Turning to `Nc1nc2c(ncn2CCC(CO)CO)c(=O)[nH]1`, the Potency result is “inactive”.
Next, `CCN(CC)CCCCNc1nc2cc(Cl)c(Cl)cc2nc1-c1ccc(-c2cccs2)s1`: “inactive”; `O=C(Nc1ccccc1-c1cn2c(CN3CCNCC3)csc2n1)c1cnc2ccccc2n1`: 7.08 µM (active); `C[C@@H](N)C1CCC(C(=O)Nc2ccncc2)CC1` (some centres undefined): “inactive”.
The value for `Oc1cccc(-c2nc(N3CCOCC3)c3oc4ncccc4c3n2)c1` was “inactive”; that for `Cn1c2cc(S(C)=O)sc2c2cnn(Cc3cccc(N)c3)c(=O)c21` (centres undefined) was “inactive”.
With `CCCCCCCCCCC(CO)CCCCCCCC` (centres undefined), the Potency result is “inactive”.
Consider `CCCCc1ccc(NS(=O)(=O)c2ccc(C)c(C(=O)N3CCN(c4cccc(C)c4C)CC3)c2)cc1`, for which the Potency result is “inactive”.
The value for `Cc1cc(C(=O)NNCc2ccccc2)no1` was “inactive”.
`CN(C)C1CCN(C(=O)c2ccc(NC(=O)Nc3nc(N4CCOCC4)nc(N4CCOCC4)n3)cc2)CC1`: the Potency was 6.31 µM (active).
Next, `Cc1cn(-c2cc(NC(=O)c3ccc(C)c(Nc4nccc(-c5cccnc5)n4)c3)cc(C(F)(F)F)c2)cn1`: “inactive”.
For `Cn1cc(-c2ccc3nnc(C(F)(F)c4ccc5ncccc5c4)n3n2)cn1`, the Potency result was “inactive”.
Next, `N#CC[C@H](C1CCCC1)n1cc(-c2ncnc3[nH]ccc23)cn1`: “inactive”.
The value for `Cc1ccc(C(=O)Nc2ccc(CN3CCN(C)CC3)c(C(F)(F)F)c2)cc1C#Cc1cnc2cccnn12` was 31.6 µM (active).
The value for `N#Cc1c(O)c2c(-c3ccc(-c4ccccc4O)cc3)csc2[nH]c1=O` was “inactive”.
Turning to `CC(C)(C(=O)NCC(F)(F)C(F)(F)F)C(=O)N[C@@H]1C(=O)Nc2ccccc2-c2ccccc21`, the Potency result is “inactive”.
The value for `CC(C)(C)C(O)/C=C/c1ccc2c(c1)OCO2` (centres undefined) was “inactive”; that for `CC1=C(C/C=C(\C)CCC[C@H](C)CCC[C@H](C)CCCC(C)C)C(=O)c2ccccc2C1=O` was “inactive”; that for `CCCCCN(CCC12CC3CC(CC(C3)C1)C2)C(=O)NCCCc1ccncc1` was “inactive”.
The value for `N#C/C(=C1\SCC(c2ccccc2Cl)S1)n1ccnc1` (centres undefined) was “inactive”.
For `COc1cc2c(cc1OC)CN(CCc1ccc(NC(=O)c3cccc4c(=O)c5cccc(OC)c5[nH]c34)cc1)CC2`, the Potency result is “inactive”.
